The list is not random: actives were taken first. Their share in the collection is about 3.8%.
Jurkat NFkB inh = lowers PMA/ionomycin-induced NF-kB signal in Jurkat cells; AID 435003; 330,000 tested, 0.53% active; inhibition, % at 4 µM; PMA/ionomycin-induced NF-kB luciferase reporter, luminescence; in the data active = inhibition above about 50%
Beta cell apopt = blocks beta cell apoptosis; INS-1E cytokine-induced death, ATP luminescence, 48 h; percent of positive-control rescue, neutral wells zero; protection from apoptosis, % (no concentration beside the values); 300,000 tested, 0.8% active; AID 435005;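 active = Every replicate reaches about 75%, or at least half do and their mean reaches it too, limit read from the data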;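 note: 0% = cytokine-treated negative control wells and 100% = positive control rescue; higher means more ATP so stronger rescue from cytokine killing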
Bfl-1 A1 inh = inhibitors of the anti-apoptotic protein A1, read as caspase activation | MEF A1-2A-BIM cells, Caspase-Glo 3/7 luminescence, 3 h; percent of clofoctol response, vehicle zero | caspase activation, % (concentration not given with the values) | 330,000 tested, 0.066% active | AID 2462;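 active = over half of replicate activation scores above 10%, or exactly half above 10 with the replicate mean above 10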
NTR1 ag = NTR1 (human) agonism | NTR1-U2OS beta-arrestin-GFP spot imaging, agonist mode | activation, % at 20 µM | 330,000 tested, 0.17% active;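 active = activation at or above 40% of the spot to cytoplasm intensity ratio, with at least 20 cells analyzed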;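 note: 0% = DMSO without peptide and 100% = 100 nM NTR1 peptide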
Target sequence (P30989 whole entry, looked up): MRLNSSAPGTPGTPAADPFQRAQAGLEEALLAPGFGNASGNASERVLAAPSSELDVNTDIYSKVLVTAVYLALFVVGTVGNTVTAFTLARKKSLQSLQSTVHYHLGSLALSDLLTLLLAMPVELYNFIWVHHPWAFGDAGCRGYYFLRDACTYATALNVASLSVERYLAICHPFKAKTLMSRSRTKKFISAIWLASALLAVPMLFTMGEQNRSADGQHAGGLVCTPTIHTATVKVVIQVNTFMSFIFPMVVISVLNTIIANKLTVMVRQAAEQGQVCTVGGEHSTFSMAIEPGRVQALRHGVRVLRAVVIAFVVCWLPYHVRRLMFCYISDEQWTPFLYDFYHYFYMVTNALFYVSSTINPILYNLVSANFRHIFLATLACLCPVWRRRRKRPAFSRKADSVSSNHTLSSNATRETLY
Mdm2 MdmX PPI = inhibitors of human Mdm2/MdmX interaction; SaOS-2 split-luciferase Mdm2/MdmX complementation, luminescence; inhibition, % at 8 µM; 330,000 tested, 3% active;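 active = inhibition of at least 50% at 8 µM in the primary screen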
697 NFkB inh = inhibitors of the PMA/ionomycin-induced NF-kB reporter in 697 B cells; 697 B-cell NF-kB luciferase reporter, 16 h; inhibition, % at 4 µM; 330,000 tested, 0.33% active; in the data active = inhibition above about 35%
697 NFkB conf = inhibitors of the PMA/ionomycin-induced NF-kB reporter in 697 B cells, retest; inhibition, % at 4 µM; 2,000 tested, 35% active; shares compounds with 697 NFkB inh; 697 B-cell NF-kB luciferase, 16 h; in the data active = inhibition mostly above about 28%, no sharp cut-off; inactive = mostly below about 22%
* = called active by the depositor; ? = inconclusive; / = no result shown.

SMILES | Jurkat NFkB inh | Beta cell apopt | Bfl-1 A1 inh | NTR1 ag | Mdm2 MdmX PPI | 697 NFkB inh | 697 NFkB conf
O=C(NCCCN1CCOCC1)c1cc(-c2cccs2)on1 | -24 | 17 | 0 | -1 | -45 | 48* | 24
CN(C(=O)c1ccc(NC(=O)Cc2cccc(NC(=O)C3CCN(C(=O)C4CC4)CC3)c2)cc1)C1CCCC1 | -9 | 1 | -2 | 0 | -19 | -4 | /
CC(NC(=O)C1CCC(CNc2c(N3CCCCC3)c(=O)c2=O)CC1)c1ccccc1 (stereo not given) | 12 | -4 | 0 | 1 | 16 | 36* | -11
CCN(CC(=O)Nc1ccccc1C(F)(F)F)C(=O)c1cc(S(=O)(=O)N(C)C)ccc1N1CCCC1 | 12 | -1 | 1 | 0 | 15 | 19 | /
COc1ccc(C(=O)Nc2ccc(NC(=O)c3cccc(OC)c3)cn2)cc1 | 5 | -4 | 0 | 2 | -15 | 4 | /
Nc1cc(C(Cl)=C(Cl)Cl)c(S(N)(=O)=O)cc1S(N)(=O)=O | 7 | 4 | 2 | 0 | -29 | -2 | /
N=c1n(CC(=O)c2ccc([N+](=O)[O-])cc2)c2ccccc2n1Cc1ccccc1 | 9 | 15 | 0 | 1 | 48 | -15 | /
Cc1cc(NS(=O)(=O)c2ccc(NC(=O)CCCOc3cccc(C)c3C)cc2)no1 | 17 | -1 | 0 | 1 | 7 | 7 | /
CC1(c2ccccc2)NC(=O)N(CC(=O)Nc2ccc3c(c2)CCC3)C1=O (stereo not given) | 13 | -7 | 0 | 0 | 14 | 1 | /
O=C(/C=C/c1ccc(O)cc1)c1ccc(NC2=C(N3CCCCC3)C(=O)c3ccccc3C2=O)cc1 | 11 | 10 | -2 | 1 | 48 | 26 | /
COc1ccc(O)c(CN2CCC(n3nccc3NC(=O)C3CCCC3)CC2)c1 | -11 | -2 | 0 | 0 | 27 | -3 | /
Cn1cc(Cl)c(C(=O)Nc2nc3ccccc3s2)n1 | -89 | 8 | 0 | 1 | -27 | -256 | -267
Brc1ccccc1-n1nnc(-c2cnc3ccccc3c2)n1 | -150 | 4 | 1 | 10 | -239 | -306 | -321
O=C(O)COc1ccc(-c2nccc(-c3ccccn3)n2)cc1 | 6 | -1 | -1 | -2 | 4 | 52* | 56*
Cc1ccccc1OCC(=O)NCCNC(=O)c1ccccn1 | 5 | 0 | 0 | -2 | -10 | 11 | /
CCOCCCN(CC(=O)NC1CCCC1)C(=O)C(=O)Nc1ccc2c(c1)OCCO2 | -9 | -2 | -1 | 0 | 8 | -2 | /
COc1ccc2cc3cc(C(=O)N4CCCCCC4)oc3nc2c1 | -136 | 3 | -14 | 2 | -169 | -266 | -244
COc1ccc(/C=C/C(=O)C(C(N)=O)=C2SCCS2)cc1 | -21 | -4 | 0 | -2 | -11 | -16 | /
C[C@@H]1COC(=O)[C@H](Cc2ccc(F)cc2)C/C=C\C[C@@H](CC(=O)N[C@H](CO)Cc2ccccc2)C(=O)N1 | -2 | 2 | 0 | 0 | -21 | -3 | /
CCCOc1ccc(/C=N/NC(=O)CN2CCCCC2)cc1OCC | 8 | -5 | 0 | 1 | 1 | 14 | /
COCC(C)n1c(C)cc(C(=O)COC(=O)c2n[nH]c3ccccc23)c1C (stereo not given) | -66 | -2 | -4 | 0 | 21 | -124 | /
Cc1nc2c(ccc3nc(NC(=O)c4ccc5c(c4)OCCO5)sc32)s1 | -116 | / | -4 | 3 | 9 | -255 | -223
CCCN1C(=O)/C(=C\C=C2/Sc3ccccc3N2CCO)SC1=S | -6 | 9 | 0 | -1 | 25 | 29 | /
C=CCOc1ccc(/C=C2/C(=N)N3N=C(CC(=O)N4CCCC4)SC3=NC2=O)cc1OC | 7 | -4 | -1 | -1 | 0 | 21 | /
CSC1CCCCC1(O)CSc1nc2c(cc1C#N)CCCC2 (stereo not given) | -12 | 3 | 0 | 6 | 4 | 40* | 48*
SMILES | Jurkat NFkB inh | Beta cell apopt | Bfl-1 A1 inh | NTR1 ag | Mdm2 MdmX PPI | 697 NFkB inh | 697 NFkB conf
CCOc1ccc(-c2cc(CCCC(=O)NCCc3ccc(OC)c(OC)c3OC)no2)cc1 | -10 | -3 | 0 | -2 | -3 | 37* | 10
Cc1ccc(S(=O)(=O)/C(=C\N(C)C)c2cnc(Cl)s2)cc1 | 10 | -2 | ? | 2 | -1 | 36* | 23
CCOc1ccc(-c2noc(CCC(=O)O)n2)cc1 | 27 | 0 | -1 | -2 | 8 | 62* | 49*
CC(=C/c1ccco1)/C=N/NC(=O)CSc1nnc(SCc2ccc(C)cc2)s1 | -2 | -3 | -2 | 5 | -31 | 52* | 50*
O=C(O)CCn1c(SCCOc2ccccc2)nc2ccccc21 | -13 | -2 | 0 | -1 | 4 | -4 | /
COc1ccccc1/C=C1\SC(=S)N(CCC(=O)Nc2cccc(O)c2)C1=O | -12 | / | 1 | 12 | 3 | 35* | 31*
Clc1nc2ccccc2cc1-c1nnn(-c2ccccc2Br)n1 | -19 | -4 | 0 | 0 | -81 | -73 | /
O=C(NC(=S)Nc1ccc(NC(=O)c2ccccc2)cc1)c1ccc(F)cc1 | 9 | -2 | -2 | 3 | 16 | -26 | /
CC(C)c1[nH]nc2c1C(c1ccco1)C(C#N)=C(N)O2 (stereo not given) | 7 | 0 | 0 | 1 | 19 | 49* | 30*
COc1ccccc1N1CCN(CCCN=C2CC(=O)N(C)C(=O)N2C)CC1 | -5 | / | / | 3 | 13 | 17 | /
CCc1ccc(/C=C2\SC(=S)N(CCC(=O)Nc3cc(C)on3)C2=O)cc1 | -3 | -1 | 0 | 0 | 26 | 59* | 44*
Fc1ccc2c(c1)C(c1ccc(N3CCOCC3)cc1)=NNC(c1cccs1)=N2 | 7 | 0 | -1 | 7 | 19 | -32 | /
Clc1ccc2nc(N3CCN(c4ccccc4)CC3)sc2c1 | -139 | -1 | -2 | 0 | -133 | -271 | -208
c1ccc(-c2cnc(-c3ccccc3)nc2)cc1 | -134 | 3 | -7 | 0 | -62 | -296 | -319
CN(C)CCN(C(=O)CCS(=O)(=O)c1ccccc1)c1nc2c(F)cccc2s1 | 7 | -6 | 0 | 0 | 11 | 11 | /
COc1ccc(C(NC(=O)CN2CCCCCC2)c2ccc(OC)cc2)cc1 | -12 | -4 | -1 | 1 | 2 | -6 | /
O=C(OCC(=O)c1ccc[nH]1)c1ccc(C(F)(F)F)cc1 | 3 | -6 | -1 | 2 | -15 | 10 | /
CCn1c(O)c(N=NC(=O)c2cccnc2)c2cc(Br)ccc21 | 7 | 6 | 1 | 0 | 36 | 8 | /
COc1ccc(CCNC(=O)Cn2c(=O)n(-c3cc(F)ccc3F)c(=O)c3sccc32)cc1OC | -3 | 3 | 0 | 4 | 12 | 43* | 18
CN(C1CCCC1)C1CCN(C(=O)CNC(=O)/C=C/c2ccccc2)CC1 | -2 | 0 | 1 | 0 | -32 | 1 | /
COc1cc(/C=N/NC(=O)c2cccc(NC(=O)c3ccccc3C)c2)ccc1O | 1 | / | 0 | 0 | -3 | 10 | /
COc1ccc(-c2noc(N3CCC(C(=O)Nc4ccc(F)cc4F)CC3)n2)cc1 | 17 | 4 | 0 | 0 | 17 | 36* | 35*
